In PubChem BioAssay (NCI) one finds growth data, which are given here for 40 compounds.

This is part of a sample that, as a whole, favours compounds with a hit. Of some 83,000 tested, about 20% had one in any assay.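 Method: cells in 96-well plates; compound added at one concentration; 48 h incubation; percent growth measured; values under 10 scored active.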 A number with no mark means an inactive call. Calls of active or inactive are those of the source.

The subject of the assay is HL-60(TB) leukemia. Briefly: NCI-60 one-dose screen, 48 h (100 = growth as untreated, 0 = no growth, -100 = all killed). To be noted: 10 µM unless noted.
In the case of `Fc1ccc(Nc2ccc3cc(OCCCN4CCOCC4)ccc3n2)cc1F`, the growth is 75.4%.

With `CCCCCCCCn1ccc2cc(NC(=O)Cn3cc(CN4CCC(C)CC4)nn3)ccc21`, the growth was -22.4% (active).

For `CCOC(=O)C1=C(c2ccccc2)N=C2SC=C(c3ccc(Cl)cc3)N2C1c1ccc(Br)cc1` (stereo not given), the growth is 55.2%.

For the compound `NC(=S)N/N=C/C(=O)O`, the growth was 87.8%.

Turning to `CCN(CC)CCOC(=O)Nc1c(C(C)C)cccc1C(C)C`, the growth is 101%.

In the case of `C(CCCSC1=NCCN1)CCSC1=NCCN1`, the growth is 76.2%.

Consider `N#CC1=C(N)Oc2c(sc3c(F)cccc23)C1c1ccc([N+](=O)[O-])cc1` (stereo not given), for which the growth was -7.41% (active).

Take `O=C(/C=C/c1ccc(Br)cc1)c1ccc(-n2cc(CN3CCN(c4cc5c(cc4F)c(=O)c(C(=O)O)cn5C4CC4)CC3)nn2)cc1`: the growth was 94.3%.

Regarding `CCCCc1nc(Cl)c(CO)n1Cc1ccc(-c2ccccc2-c2nn[nH]n2)cc1`, the growth was 110%.

Regarding `C/C(=N\NC(=O)CSc1nc2ccccc2c(=O)n1CCc1ccc(S(N)(=O)=O)cc1)c1ccc(Br)cc1`, the growth is 66.3%.

As to `CN(C)c1ccc(/C=C/c2cc[n+](C)c(/C=C/c3ccc(N(C)C)cc3)c2)cc1`, the growth is -56.3% (active).

On to `CCOC(=O)N[C@H]1CCc2cc(OC)c(OC)c(OC)c2-c2ccc(SC)c(=O)cc21`, for which the growth is -28.9% (active).

In the case of `C=C1C(=O)O[C@H]2[C@H]1CC/C(CNS(=O)(=O)c1cccc3ccccc13)=C\CC[C@@]1(C)O[C@@H]21`, the growth is -31.9% (active).

In the case of `CCC1(c2ccccc2)Oc2ccccc2-n2c(C#N)c3ccccc3c2C1=O` (stereo not given), the growth was 92.8%.

`O=C(C1=Cc2cc3ccccc3n2Cc2cnnn21)c1ccc(O)cc1`: the growth is 41.7%.

For the compound `N=C(N)c1ccc(-c2ccc(-c3ccc(Cl)c(Cl)c3)s2)cc1`, the growth is -32% (active).

On to `CN(CC(=O)N(Cc1ccc(C2CCCCC2)cc1)c1ccc(C(=O)NO)cc1)S(=O)(=O)c1c(F)c(F)c(F)c(F)c1F`, for which the growth was 43.6%.

For `COc1cccc(/C=C/C(=O)c2c(C)nc3ccccc3c2/C=C/c2ccccc2)c1OC`, the growth is 13.6%.

For the compound `O=C1c2ccccc2-c2c1c1cccnc1c(=O)n2C[C@H](O)CO`, the growth was 48.8%.

For the compound `COc1cccc(C(=O)OCCn2nc3c4c(cccc42)C(=O)c2ccccc2-3)c1O`, the growth is 0.071% (active).

Consider `CCOC(=O)c1sc(NC(=O)CN2CCC(Cc3ccccc3)CC2)nc1C`, for which the growth is 92%.

`CC(C)(C)[C@H](OCc1cn([C@H]2C[C@@H](O)[C@@H](CO)O2)c(=O)[nH]c1=O)c1ccc(C#Cc2ccccc2)cc1[N+](=O)[O-]`: the growth is 70.4%.

On to `Cn1cc(-c2ccc(F)c(C(F)(F)F)c2)nc1C1CCN(c2ncnc3[nH]ncc23)CC1`, for which the growth is 84.7%.

Consider `Cc1ccc(S(=O)(=O)N(CC[C@@H]2C[C@H]2c2cc3ccccc3o2)C(=O)NC2CCCCC2)cc1`, for which the growth is 105%.

Regarding `Nc1nc(NC2CC2)c2ncn(C3C=CC(CO)C3)c2n1` (stereo not given), the growth was 86.6%.

With `O=[N+]([O-])/C(=C/C=C/c1ccccc1)c1ccccc1`, the growth is -2.71% (active).

As to `COc1ccc(-c2nc(SC(C)C)nc(NNC(N)=O)c2C#N)cc1`, the growth was 80.3%.

With `CN(C)c1ccc(-c2ccc3c(c2)c(-c2ccccc2)nc(=O)n3C)cn1`, the growth was 43.5%.

With `CCN(CC)CCC(C(=O)O)(c1ccccc1)c1ccccc1`, the growth is 93.5%.

Consider `Cc1cccc(NC(=O)c2sc3nc4c(cc3c2N)CN(Cc2ccccc2)CC4)c1C`, for which the growth is 7.62% (active).

As to `CCOC(=O)C(Nc1ccccc1)C(=O)OCC`, the growth was 101%.

`NS(=O)(=O)c1ccc(CCn2c(SCC(=O)c3ccc(Cl)cc3)nc3ccccc3c2=O)cc1`: the growth is 95.5%.

`COc1ccc(/C=C/c2nc(N3CCOCC3)c3nc(Cl)c(Cl)cc3n2)cc1OC`: the growth is 91.9%.

`CC(C)[C@@H]1CC[C@]2(C(=O)NCCCCN=C(N)N)CC[C@]3(C)[C@H](CC[C@@H]4[C@@]5(C)CCC(=O)C(C)(C)[C@@H]5CC[C@]43C)[C@@H]12`: the growth was 13.5%.

For the compound `CCCCCO/N=C\c1c2c(O)c3c(O)c(C)c4c(c3c1O)C(=O)C(C)(O/C=C\C(OC)C(C)C(OC(C)=O)C(C)C(O)C(C)C(O)C(C)/C=C\C=C(\C)C(=O)N2)O4` (stereo not given), the growth was -6.96% (active).

For `CC(C)n1c(/C=C/[C@@H](O)C[C@@H](O)CC(=O)O)c(-c2ccc(F)cc2)c2ccccc21`, the growth was 91.4%.

`COc1ccc([N+](=O)[O-])c(S(=O)(=O)c2ccc(Cl)cc2)n1`: the growth was 38.2%.

As for `C[N+](C)(C)CN1C(=O)c2ccccc2C1=O`, the growth is 96.1%.

As to `Nc1ccc(C2=CC(c3ccc(Cl)cc3)N3C=CSC3=N2)cc1` (stereo not given), the growth is -19.3% (active).

Take `CCCCCCCCCCCCNC(=O)[C@H]1CSC(c2ccc(OC)c(F)c2)N1` (stereo not given in full): the growth was -70.3% (active).
